Hit rate of the full screen: of about 2,100 compounds, about 210 (10%) were called active. Roughly 53% stayed inconclusive and do not appear here. Calls follow the shape of the dose curve; as a rule, active = well fitted inhibition curve with a large enough effect; inconclusive = small, poorly fitted or top-dose-only effect, or effect the other way; inactive = no such curve, though single readings can be large or run the other way. Some of the results follow. Entries that show only a call come without a potency.
Potency is read from the fitted curve at half-maximal effect.

The experiment can be described thus: IN Cell qHTS Assay for Inhibitors of the mTORC1 Signaling Pathway in MEF (Tsc2-/-, p53-/-) Cells: Sytravon. Also: nearly all actives have a fitted effect of over 60% in size. As to conditions: phospho-rpS6 immunofluorescence, 24 h; series mostly up to 38.3 µM. The procedure, abridged: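 Tsc2-/-, p53-/- MEFs (empty-vector) treated with compound 24 h at 37 degree Celsius, then fixed and stained for phospho-rpS6 Ser235/236 (Alexa-488) plus Hoechst. Reported as % positive cells, thresholds set against 7.5 nM rapamycin and DMSO wells.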
Take `O=C(NCc1ccco1)C1CCN(C(=O)N2CCOc3ccc(Cl)cc32)CC1`: the Potency entry was “inactive”.
With `CCOc1ccc(NC(=O)CSc2c3c(nc4ccccc24)CCCC3)cc1` the entry was “inactive”.
Turning to `Cn1cc(-c2cc3n(n2)CCC(=O)N3CC(=O)NCc2ccc(Cl)cc2)c2ccccc21`, the Potency entry was “inactive”.
The entry for `O=C(Nc1ccc(F)cc1F)N1CCN(c2ccc(Cl)c(Cl)c2)CC1` is “inactive”.
In the case of `CS(=O)(=O)c1ncc(Cl)c(C(=O)N(Cc2ccc(Cl)cc2)Cc2ccco2)n1`, the Potency is 2.33 µM (active).
As for `CCCCS(=O)(=O)c1oc(-c2ccc(F)cc2)nc1S(=O)(=O)c1ccccc1`, the Potency was 4.14 µM (active).
Consider `CC1=C(C(=O)Nc2ccc(Cl)cc2)C(c2ccccc2)n2ncc(C(=O)Nc3ccccc3)c2N1` (configuration not stated), for which the Potency result is “inactive”.
As for `COc1ccc(C(=O)Nc2cccc(-c3cn4ccsc4n3)c2)cc1OC`, the Potency result was “inactive”.
On to `CC(C)c1ccc(NC(=O)c2ccc3c(c2)CCCN3S(C)(=O)=O)cc1`, for which the Potency result was “inactive”.
The figure for `O=S(=O)(c1ccccc1)c1nc(-c2cccc(Cl)c2)oc1N1CCOCC1` is 9.27 µM (active); for `COc1ccc(OC)c(NS(=O)(=O)c2ccc3c(c2)C(C)(C)C(=O)N3C)c1` it is “inactive”.
As to `Cc1ccccc1OCc1ccc(-c2nc(C#N)c(N3CCN(C)CC3)o2)o1`, the Potency entry is “inactive”.
Consider `CC(C)Oc1ccc(CNC(=O)CCn2c(=O)c3cccn3c3ccc(F)cc32)cc1`, for which the Potency entry is “inactive”.
Consider `CCC1CN(C(=O)NCc2ccccc2)c2cc(C)ccc2O1` (configuration not stated), for which the Potency result was “inactive”.
Take `CCC1CCCCN1CCCNC(=O)c1ccc2c(c1)N(Cc1cccc(Cl)c1)C(=O)c1ccccc1S2(=O)=O` (configuration not stated): the Potency entry was “inactive”.
As for `Cc1ccc2occ(CC(=O)N(Cc3ccc(Cl)cc3)Cc3ccco3)c2c1`, the Potency entry is “inactive”.
Turning to `CCOC(=O)c1c(C)[nH]c(CCC(=O)NCc2ccc(OC)cc2OC)c1C`, the Potency entry was “inactive”.
Turning to `CCOC(=O)c1ccc(N2C(=O)c3n[nH]c(-c4cccs4)c3C2c2cccc(F)c2)cc1` (configuration not stated), the Potency is 13.1 µM (active).
As to `CN(C)c1ccc(/C=C(\C#N)c2nc(-c3ccc(Cl)c(Cl)c3)cs2)cc1`, the Potency entry was “inactive”.
For `CCOC(=O)c1ccc2c(c1)N(Cc1cccc([N+](=O)[O-])c1)C(=O)c1ccccc1S2`, the Potency entry is “inactive”.
Regarding `CCOCCCNC(=O)C1CCN(c2nc3ccc(Cl)cc3[nH]2)CC1`, the Potency result was “inactive”.
Regarding `CCCn1c2ccccc2c2cnn(CC(=O)N(CCCOC)Cc3ccco3)c(=O)c21`, the Potency entry is “inactive”.
Regarding `O=c1oc2ccccc2cc1-c1cn2cc(Cc3ccccc3F)sc2n1`, the Potency entry was “inactive”.
The entry for `COc1ccc(Cn2c(C(=O)O)c(CNCC(C)c3ccccc3)c3ccc(OC)cc32)cc1` (configuration not stated) is “inactive”.
Take `Cc1ccc(-n2c(SCC(=O)Nc3cccc(Cl)c3)nc3n[nH]c(C)c3c2=N)cc1`: the Potency entry is “inactive”.
As to `COc1ccc2c(c1)c(=O)c(S(=O)(=O)c1ccc(Cl)cc1)cn2C`, the Potency entry was “inactive”.
Take `Cc1ccc(-n2ncc(C(=O)NCc3cccs3)c2C2CCN(C(=O)OC(C)(C)C)CC2)cc1C`: the Potency result was “inactive”.
For `Cc1ccc(Sc2c(C)nn(C(=O)COc3ccccc3)c2C)cc1`, the Potency was 6.56 µM (active).
With `CCOc1ccc(/C=C/c2nc(C#N)c(NCCCN(C)C)o2)cc1`, the Potency result was “inactive”.
On to `O=C(c1cc(-c2cccc(Cl)c2)on1)N1CCN(c2ccccc2)CC1`, for which the Potency entry was “inactive”.
With `CCC(=O)Nc1cc(-c2nc3cc(C)cc(C)c3o2)ccc1C` the entry was “inactive”; with `O=C(Nc1ccc(Cl)c(C(F)(F)F)c1)c1ccc2c(c1)CCN2S(=O)(=O)c1ccccc1`, “inactive”; with `Cc1ccc(-c2nc3ncccc3o2)cc1NC(=O)COc1ccc(C(C)C)cc1`, “inactive”.
The figure for `COc1ccc(C(=O)CC2(O)C(=O)N(Cc3cccc(C(F)(F)F)c3)c3ccccc32)cc1` (configuration not stated) is 4.65 µM (active); for `Cc1ccc(S(=O)(=O)Cc2ccc(C(=O)N3CCN(c4cccc(C)c4C)CC3)o2)cc1` it is “inactive”.
With `COc1ccc(-c2nc3cc(C(C)C)ccc3o2)cc1NC(=O)c1ccccc1[N+](=O)[O-]` the entry was “inactive”; with `CCCN(CCC)CCCNC(=O)c1cc2c(-c3ccc(OC)c(OC)c3)nn(C)c2s1`, 16.5 µM (active).
Consider `O=C(NCCc1csc(-c2cccnc2)n1)c1cccc(C(F)(F)F)c1`, for which the Potency result is “inactive”.
The entry for `Cc1ccc(CNc2nc3c(c(=O)n(C)c(=O)n3C)n2Cc2ccc(Cl)cc2)cc1` is “inactive”; for `COc1cccc(NC(=O)CSc2c3c(nc4ccccc24)CCCC3)c1` it is “inactive”.
With `CCCN(Cc1cccs1)C(=O)Nc1ccccc1C` the entry was “inactive”.
Regarding `COc1ccc(-n2c(SCCC(C)C)nc3sc4c(c3c2=O)CC(C(C)C)OC4)cc1` (configuration not stated), the Potency result was “inactive”.
For `O=C(Cn1c(=O)oc2cc(S(=O)(=O)NCc3ccccc3)ccc21)NCc1ccc(Cl)cc1`, the Potency result is “inactive”.
For `O=C1Nc2ccccc2Oc2cc(Oc3ccccc3)ccc21`, the Potency entry is “inactive”.
With `COc1ccc(OC2CCN(S(=O)(=O)c3ccc(OC)cc3)CC2)cc1` the entry was “inactive”; with `Cc1cc(C)cc(OCC(=O)NCC(c2ccc(Cl)cc2)N2CCCCC2)c1` (configuration not stated), “inactive”.
`O=C(NCc1ccccc1)c1nc(S(=O)(=O)Cc2ccccc2)ncc1Cl`: the Potency is 18.5 µM (active).
With `CCN(CC)CCCNc1ncnc2c1cnn2-c1ccc(C)c(C)c1` the entry was “inactive”; with `Cc1cc(=O)n2nc(N3CCC(C(=O)NCc4ccc(Cl)cc4)CC3)sc2n1`, “inactive”; with `Cc1ccc(CNC(=O)Cn2cc(S(=O)(=O)Cc3ccccc3F)c3ccccc32)cc1`, 18.5 µM (active).
In the case of `Cc1ccccc1NC(=O)CCn1cnc2onc(-c3ccc(F)cc3)c2c1=O`, the Potency result is “inactive”.
Consider `CCCc1ccc(NC(=O)C2CCN(c3cnccn3)CC2)cc1`, for which the Potency entry is “inactive”.
Consider `CC(C)Cc1cc(C(=O)NCc2ccc(Cl)cc2)no1`, for which the Potency entry is “inactive”.
For the molecule `CCCCN1C(=O)C(O)(c2c(C)[nH]c3ccccc23)c2ccccc21` (configuration not stated), the Potency entry was “inactive”.
Take `COc1ccc(NC(=O)CCS(=O)(=O)c2nc(-c3cccs3)cc(C(F)(F)F)n2)cc1OC`: the Potency is 16.5 µM (active).
As to `Cc1ccc(C)c(Cn2c(=O)n(CCCCCC(=O)NCc3ccc4c(c3)OCO4)c(=O)c3sccc32)c1`, the Potency result is “inactive”.
With `COc1ccc(OC)c(NC(=O)c2nc(S(=O)(=O)Cc3ccc(F)cc3)ncc2Cl)c1` the figure was 2.33 µM (active); with `COc1ccc(N2CCN(C(=O)C(C)n3nc(C)c4sc5ccccc5c4c3=O)CC2)cc1` (configuration not stated), 1.85 µM (active).
`Cc1sc2ncn(CC(=O)N3CCN(c4ccc(Cl)cc4)CC3)c(=O)c2c1S(=O)(=O)N1CCN(c2ncccn2)CC1`: the Potency result is “inactive”.
Turning to `COc1ccccc1CCNC(=O)C(=O)NCC(c1cccnc1)N1CCN(c2ccccc2)CC1` (configuration not stated), the Potency result is “inactive”.
With `CC1CCCN(CCCNC(=O)c2ccc3c(c2)N(Cc2cccc(Cl)c2)C(=O)c2ccccc2S3(=O)=O)C1` (configuration not stated) the entry was “inactive”; with `COc1ccc(OC)c(NC(=O)c2c(NCc3ccc(C)o3)sc3c2CCCCC3)c1`, “inactive”.
With `CC(NC(=O)c1c2c(nc3ccccc13)C(=O)N(C1CCCCC1)C2)c1ccccc1` (configuration not stated) the entry was “inactive”.
In the case of `COc1ccc(NC(=O)C2CCCN(S(=O)(=O)c3cccc4nonc34)C2)cc1Cl` (configuration not stated), the Potency entry is “inactive”.
With `CC(C)c1ccc(CNCCSc2nnnn2C)cc1`, the Potency result is “inactive”.
Regarding `COc1ccccc1Nc1cc(C(=O)NCCCN(C)C2CCCCC2)c2ccccc2n1`, the Potency is 1.65 µM (active).
Take `COc1ccc(C)cc1NC(=O)c1oc2ccc(S(=O)(=O)N3CCC4(CC3)OCCO4)cc2c1C`: the Potency result is “inactive”.
With `CC(C)CC(=O)Nc1cc(-c2ccccc2F)nn1-c1ccccc1`, the Potency result is “inactive”.
For the molecule `COc1ccc(Cl)cc1NC(=O)CCn1nc(C)cc1C`, the Potency entry is “inactive”.
As for `COCCn1c(=N)c(C(=O)NCc2ccco2)cc2c(=O)n3cc(C)ccc3nc21`, the Potency was 13.1 µM (active).
Regarding `COc1ccc(CCNC(=O)CCc2cn(Cc3ccc(F)cc3)c3ccccc23)cc1OC`, the Potency entry was “inactive”.
Take `O=C(Nc1ccc(Cl)cc1)C1CCC(CNS(=O)(=O)c2ccc(Br)s2)CC1` (configuration not stated): the Potency entry was “inactive”.
With `O=C(NCCCN1CCN(c2ccccc2F)CC1)c1nnc(Cc2ccc(Cl)cc2Cl)o1`, the Potency entry was “inactive”.
`CCCCC(=O)Nc1nnc(S(=O)(=O)N2CCCCCC2)s1`: the Potency entry is “inactive”.
Regarding `COc1ccccc1Nc1nn2c(=O)c3ccc(C(=O)NCCc4ccccc4)cc3nc2s1`, the Potency entry is “inactive”.
With `COC(=O)COc1ccc(-c2nnc(Nc3ccc(O)cc3)c3ccccc23)cc1` the entry was “inactive”.
With `CCOCc1cc(CN2CCN(c3cccc(C(F)(F)F)c3)CC2)c(O)c2ncccc12` the entry was “inactive”; with `CCC1CCc2nc3sc(C(=O)Nc4ccc(C)cc4)c(N)c3cc2C1` (configuration not stated), 5.21 µM (active); with `CCCN(C(=O)Cn1ncc2c([nH]c3ccc(C)cc32)c1=O)c1ccccc1C`, “inactive”.
With `COc1c(C)cc(Br)cc1C(=O)Nc1ccc(-c2nc3ncccc3o2)cc1`, the Potency result was “inactive”.
Take `Cn1c(=O)c2c(-c3ccc(Br)cc3)n(Cc3ccc(F)cc3)cc2n(C)c1=O`: the Potency entry is “inactive”.
For the molecule `Cc1ccc(C)c(N2CCN(C(=O)C3CCN(c4nc5ccc(C)cc5[nH]4)CC3)CC2)c1`, the Potency entry is “inactive”.
With `Cc1cc(C)cc(NS(=O)(=O)c2ccc(-c3cc(C)no3)cc2)c1`, the Potency entry is “inactive”.
As to `CCOc1ccc(-c2nnc(SCC(=O)Nc3cccc(OC)c3)nc2-c2ccc(OCC)cc2)cc1`, the Potency entry was “inactive”.
Regarding `O=C(CCCn1ccc2cc(S(=O)(=O)N3CCCC3)ccc21)NCc1ccc(Cl)cc1`, the Potency entry was “inactive”.
The entry for `COC(=O)c1c(C)oc2ccc(N(C(=O)c3ccncc3)S(=O)(=O)c3cc(C)ccc3C)cc12` is “inactive”; for `Cc1ccc(Cl)cc1-n1ncc2c(NC3CCCCCC3)ncnc21` it is “inactive”; for `CCCOC(=O)c1cccc(NC(=O)c2c(-c3ccccc3Cl)noc2C)c1` it is “inactive”.
Take `Cc1ccc(C(=O)c2cn(CC(=O)NCc3ccccc3Cl)c3nc(C)ccc3c2=O)cc1`: the Potency entry is “inactive”.
The entry for `CCOC(=O)c1sc2ccccc2c1S(=O)(=O)Nc1ccc(CC)cc1` is “inactive”; for `O=C(Nc1ccc(Cl)cc1F)c1cc(S(=O)(=O)NC2CCCCCC2)ccc1F` it is “inactive”; for `COc1ccc(-c2n[nH]c3c2C(c2ccc(O)cc2)N(c2ccc(Br)cc2)C3=O)cc1` (configuration not stated) it is 11.7 µM (active).

Values taken from PubChem BioAssay AID504465 (National Center for Advancing Translational Sciences (NCATS), 2011).
